Measurements published in PubChem BioAssay (Tox21).
A number with no mark means an inactive call. Inconclusive results are not listed. Where a call stands in place of a potency, no number is given. Activity calls are given as the source filed them. Unless noted, calls follow the shape of the dose curve; as a rule, active = well fitted curve in the direction sought with a large enough effect in the repeat runs; inconclusive = weak or mixed curves; inactive = no such curve, though single readings can be large; an effect the other way counts as inactive or inconclusive.

What was measured:
[1] = target: Androgen receptor (Homo sapiens) (UniProt P10275); assay: qHTS assay to identify small molecule antagonists of the androgen receptor (AR) signaling pathway using the MDA cell line in the presence of 0.5 nM R1881 (AID 1259243); also: nearly all actives have a fitted effect of over 50% in size
Outline: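 Luminescence from an AR/GR-responsive MMTV-luciferase construct in MDA-kb2 breast carcinoma cells, read 30 min after ONE-Glo, following 16 hr co-treatment with compounds and 0.5 nM R1881.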

[2] = qHTS assay to identify small molecule HDAC inhibitors (AID 1259364);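 also: wild-type HCT-116 cells with endogenous class I/II HDAC activity; top concentration of the series differs between compounds; nearly all actives have a fitted effect of over 45% in size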
Outline: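 HCT-116 wt cells, 1,500/well, overnight attach. Compounds (DMSO) 2 h, 37 °C. HDAC-Glo I/II, 30 min RT. Luminescence.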

[3] = qHTS assay to identify small molecule HDAC inhibitors - cell viability counter screen (AID 1259365); also: series mostly up to about 92 µM; nearly all actives have a fitted effect of over 50% in size
Outline: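 CellTiter-Glo luminescence (30 min, room temperature) reported viability after a 2 h compound exposure at 37 C. Cells: wild-type HCT-116, 1,500 per well, seeded the night before.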

[4] = qHTS assay to identify small molecule agonists of the sonic hedgehog signaling (Shh) pathway - cell viability counter screen (AID 1259366); also: nearly all actives have a fitted effect of over 50% in size
Outline: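 Cytotoxicity counter screen: CellTiter-Fluor reagent added after 23 h compound exposure, then 1 h at 37C and fluorescence read. Cells were 3T3 Gli1-Luc, seeded 2,000 per well and dosed 4 h post-plating.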

[5] = qHTS assay to identify small molecule antagonists of the sonic hedgehog signaling (Shh) pathway - cell viability counter screen (AID 1259367); also: nearly all actives have a fitted effect of over 55% in size; also: potency is read from the fitted curve at half-maximal effect
Outline: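 Fluorescence read-out (CellTiter-Fluor, 1 hr at 37C) taken after 23 hr compound treatment of 3T3 Gli1-Luc cells stimulated with conditioned medium. Cells were seeded at 2,000 per well and pre-incubated 4 hr.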

[6] = qHTS assay to identify small molecule agonists of the sonic hedgehog signaling (Shh) pathway (AID 1259368; calls by dose curve;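 also: NIH/3T3-derived 3T3Gli1-Luc cells carrying a stable Gli1-driven firefly luciferase reporter; series mostly up to about 92 µM; nearly all actives have a fitted effect of over 15% in size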)
Outline: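 Following a 24 hr incubation with DMSO-dissolved compounds at 37 C, 5% CO2, Gli1-Luc NIH/3T3-derived cells received luciferase reagent for 30 min at room temperature prior to luminescence measurement.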

[7] = qHTS assay to identify small molecule antagonists of the sonic hedgehog signaling (Shh) pathway (AID 1259369; calls by dose curve; also: nearly all actives have a fitted effect of over 45% in size; also: potency is read from the fitted curve at half-maximal effect)
Outline: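 Read-out is luminescence from a firefly luciferase gene controlled by the Gli1 response element, in 3T3Gli1-Luc cells pre-incubated 4hr then exposed to compounds and conditioned medium for 24hr.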

[8] = target: Estrogen receptor beta (Homo sapiens) (UniProt Q92731); assay: qHTS assay to identify small molecule agonists of the estrogen receptor beta (ER-beta) signaling pathway (AID 1259377; active = well fitted activation curve with a large enough effect in the signal ratio in the repeat runs, not every such curve was filed as active; the % refers to the signal ratio)
Outline: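 Ratiometric beta-lactamase FRET read-out came after 2 h substrate loading at room temperature. It followed 16 h compound treatment at 37C of GripTite HEK293T cells carrying a UAS-bla reporter, plated in 2% charcoal-stripped FBS medium.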

[9] = qHTS assay to identify small molecule agonists of the androgen receptor (AR) signaling pathway in the presence of an antagonist - cell viability counter screen (AID 1259379);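 also: MDA-kb2 human breast cancer cells carrying an MMTV luciferase reporter; series mostly up to about 92 µM; nearly all actives have a fitted effect of over 25% in size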
Outline: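 Each compound was tested at 15 concentrations on MDA-kb2 cells in the presence of 3.0uM nilutamide. Viability was measured by CellTiter-Fluor fluorescence after a 16 hr incubation at 37C in a CO2-free atmosphere.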

[10] = qHTS assay to identify small molecule agonists of the estrogen receptor beta (ER-beta) signaling pathway - cell viability counter screen (AID 1259380); also: nearly all actives have a fitted effect of over 30% in size
Outline: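 Compounds dissolved in DMSO were pin-transferred onto ER-beta-UAS-bla HEK293T cells that had settled 6 hr, and exposure ran 16 hr at 37C. Following the reporter read, CellTiter-Glo luminescence after 30 min at room temperature indicated cytotoxicity.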

[11] = qHTS assay to identify small molecule antagonists of the estrogen receptor beta (ER-beta) signaling pathway - cell viability counter screen (AID 1259382); also: series mostly up to about 92 µM; nearly all actives have a fitted effect of over 55% in size
Outline: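 CellTiter-Glo ATP luminescence measured after the LiveBLAzer read in the same wells; ER-beta-UAS-bla HEK293T cells, 16 hr compound treatment with 1nM 17-beta-estradiol agonist at 37C, 5% CO2.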

[12] = qHTS assay to identify small molecule agonists or antagonists of the thyroid stimulating hormone receptor (TSHR) signaling pathway - wild type cell line counter screen (AID 1259384; calls by dose curve)
Outline: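 Wild-type Hek293 cells, 800/well, 18 h at 37C, then compound with Ro20-1724 for 30 min RT. cAMP by HTRF (cAMP-d2/anti-cAMP cryptate), 1 h RT, fluorescence read. 15 concentrations, triplicates.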

[13] = target: Thyrotropin receptor (Homo sapiens) (UniProt P16473); assay: qHTS assay to identify small molecule antagonists of the thyroid stimulating hormone receptor (TSHR) signaling pathway (AID 1259385; calls by dose curve; also: nearly all actives have a fitted effect of over 20% in size)
Outline: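 TSHR-HEK293 cells (800/well) plated 18 h, then compounds with Ro20-1724 and TSH at 1.5 ng/mL final, 30 min at room temperature. cAMP quantified by HTRF (cAMP-d2/anti-cAMP-cryptate, 1 h); 15 concentrations in triplicate.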

[14] = qHTS assay to identify small molecule agonists of the estrogen receptor alpha (ER-alpha) signaling pathway in the presence of an antagonist - cell viability counter screen (AID 1259386);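 also: series mostly up to about 92 µM; cells exposed to compounds for 22 h at 37 °C before the viability read; nearly all actives have a fitted effect of over 30% in size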
Outline: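 Using estrogen-depleted VM7Luc4E2 cells, the 15-concentration compound series was applied together with 10.0nM ICI-182,780 and incubated 22hr at 37C/5% CO2. Cell viability was then scored by CellTiter-Fluor.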

[15] = target: Progesterone receptor (Homo sapiens) (UniProt P06401); assay: qHTS assay to identify small molecule agonists of the progesterone receptor (PR) signaling pathway (AID 1346784; calls by dose curve; also: nearly all actives have a fitted effect of over 30% in size)
Outline: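 Agonist qHTS: compounds pinned onto 3,000 PR-UAS-bla HEK 293T cells per well in charcoal-stripped serum medium, 16hr at 37C, then beta-lactamase activity measured by LiveBLAzer FRET fluorescence after 2 hours at room temperature.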

[16] = qHTS assay to identify small molecule phospholipidosis (PLD) inducers (AID 1259344; active = well fitted curve in the direction sought with a large enough effect; an effect the other way counts as inactive or inconclusive)
Outline: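 Read-out is LipidTOX Red fluorescence (ex 595/em 615) imaged in HepG2 cells after 24 h compound exposure at 37 C, with Hoechst nuclear counterstain (ex 352/em 461) allowing per-cell normalisation.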

[17] = target: Androgen receptor (Homo sapiens) (UniProt P10275); assay: qHTS assay to identify small molecule agonists of the androgen receptor (AR) signaling pathway in the presence of an antagonist (AID 1259381; calls by dose curve; also: nearly all actives have a fitted effect of over 15% in size)
Outline: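 Plated MDA-kb2 cells (3,000/well) were pre-incubated 5hr, given nilutamide (3.0uM final) or buffer, then dosed with compounds in DMSO at 15 concentrations. Luciferase activity was quantified by luminescence after 16hr at 37C.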

[18] = target: Estrogen receptor beta (Homo sapiens) (UniProt Q92731); assay: qHTS assay to identify small molecule antagonists of the estrogen receptor beta (ER-beta) signaling pathway (AID 1259378; active = well fitted inhibition curve with a large enough effect in the signal ratio in the repeat runs, not every such curve was filed as active; the % refers to the signal ratio)
Outline: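 ER-beta-UAS-bla HEK293T cells in 2% charcoal-stripped FBS medium treated with compound plus 1nM final 17-beta-estradiol for 16 hr at 37C. Beta-lactamase reporter read by FRET substrate fluorescence after 2 hours at room temperature.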

[19] = target: Estrogen receptor (Homo sapiens) (UniProt P03372); assay: qHTS assay to identify small molecule antagonists of the estrogen receptor alpha (ER-alpha) signaling pathway using the BG1 cell line in the presence of 0.1 nM 17-beta-estradiol (AID 1259244); also: nearly all actives have a fitted effect of over 50% in size
Outline: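 Luciferase signal from VM7Luc4E2 ERE-reporter cells, co-dosed with test compound and 0.1 nM final 17beta-estradiol for 22 h, read with ONE-Glo.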

[20] = target: Estrogen receptor (Homo sapiens) (UniProt P03372); assay: qHTS assay to identify small molecule agonists of the estrogen receptor alpha (ER-alpha) signaling pathway in the presence of an antagonist (AID 1259383; calls by dose curve; also: top concentration of the series differs between compounds; nearly all actives have a fitted effect of over 15% in size)
Outline: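 Luminescent ERE-luciferase reporter, VM7Luc4E2 cells (endogenous ER-alpha); 10.0nM ICI-182,780 final; 15-point compound titration; 22hr at 37C; ONE-Glo, 30min RT.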

Estrogen receptor beta (Homo sapiens), sequence (Q92731 whole entry, looked up): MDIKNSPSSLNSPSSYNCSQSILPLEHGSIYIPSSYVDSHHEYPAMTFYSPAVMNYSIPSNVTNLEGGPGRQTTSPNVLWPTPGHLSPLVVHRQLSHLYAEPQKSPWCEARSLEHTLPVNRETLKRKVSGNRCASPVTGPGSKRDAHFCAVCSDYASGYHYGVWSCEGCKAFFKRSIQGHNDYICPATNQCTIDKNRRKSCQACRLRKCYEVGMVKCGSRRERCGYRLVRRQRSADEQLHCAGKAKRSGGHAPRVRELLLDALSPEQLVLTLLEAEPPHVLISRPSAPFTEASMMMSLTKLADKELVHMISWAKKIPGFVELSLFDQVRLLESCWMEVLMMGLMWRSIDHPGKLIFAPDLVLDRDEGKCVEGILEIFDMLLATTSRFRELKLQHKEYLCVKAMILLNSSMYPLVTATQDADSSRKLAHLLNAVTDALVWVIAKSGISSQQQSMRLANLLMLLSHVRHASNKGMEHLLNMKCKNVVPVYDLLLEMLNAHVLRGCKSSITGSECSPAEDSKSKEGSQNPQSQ
Androgen receptor (Homo sapiens), sequence (P10275 whole entry, looked up): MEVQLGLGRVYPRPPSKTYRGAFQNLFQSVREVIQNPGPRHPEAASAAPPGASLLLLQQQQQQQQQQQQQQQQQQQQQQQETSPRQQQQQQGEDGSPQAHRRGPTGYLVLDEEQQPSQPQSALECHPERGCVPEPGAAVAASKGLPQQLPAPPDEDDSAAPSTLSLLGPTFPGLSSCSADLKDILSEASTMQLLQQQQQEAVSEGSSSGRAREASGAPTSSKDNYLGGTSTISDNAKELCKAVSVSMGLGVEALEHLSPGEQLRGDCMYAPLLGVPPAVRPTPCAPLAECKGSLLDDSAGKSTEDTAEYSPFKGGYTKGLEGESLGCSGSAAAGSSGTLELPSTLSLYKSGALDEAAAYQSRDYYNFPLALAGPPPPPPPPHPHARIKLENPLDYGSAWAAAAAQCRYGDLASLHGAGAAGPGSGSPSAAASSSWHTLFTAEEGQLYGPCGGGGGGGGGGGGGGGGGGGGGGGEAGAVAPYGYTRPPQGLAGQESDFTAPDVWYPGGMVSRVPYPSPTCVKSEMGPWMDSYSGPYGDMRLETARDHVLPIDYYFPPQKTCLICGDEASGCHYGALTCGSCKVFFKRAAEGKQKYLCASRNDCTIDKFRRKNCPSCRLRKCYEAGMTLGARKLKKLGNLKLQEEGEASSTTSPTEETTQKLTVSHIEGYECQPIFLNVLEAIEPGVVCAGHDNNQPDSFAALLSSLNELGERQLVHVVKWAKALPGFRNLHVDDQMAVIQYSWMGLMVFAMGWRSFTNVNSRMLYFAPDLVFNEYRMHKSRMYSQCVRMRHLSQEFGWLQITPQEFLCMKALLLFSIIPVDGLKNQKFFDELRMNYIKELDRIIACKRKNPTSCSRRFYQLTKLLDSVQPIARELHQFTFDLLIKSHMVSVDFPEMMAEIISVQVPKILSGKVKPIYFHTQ
Progesterone receptor (Homo sapiens), sequence (P06401 whole entry, looked up): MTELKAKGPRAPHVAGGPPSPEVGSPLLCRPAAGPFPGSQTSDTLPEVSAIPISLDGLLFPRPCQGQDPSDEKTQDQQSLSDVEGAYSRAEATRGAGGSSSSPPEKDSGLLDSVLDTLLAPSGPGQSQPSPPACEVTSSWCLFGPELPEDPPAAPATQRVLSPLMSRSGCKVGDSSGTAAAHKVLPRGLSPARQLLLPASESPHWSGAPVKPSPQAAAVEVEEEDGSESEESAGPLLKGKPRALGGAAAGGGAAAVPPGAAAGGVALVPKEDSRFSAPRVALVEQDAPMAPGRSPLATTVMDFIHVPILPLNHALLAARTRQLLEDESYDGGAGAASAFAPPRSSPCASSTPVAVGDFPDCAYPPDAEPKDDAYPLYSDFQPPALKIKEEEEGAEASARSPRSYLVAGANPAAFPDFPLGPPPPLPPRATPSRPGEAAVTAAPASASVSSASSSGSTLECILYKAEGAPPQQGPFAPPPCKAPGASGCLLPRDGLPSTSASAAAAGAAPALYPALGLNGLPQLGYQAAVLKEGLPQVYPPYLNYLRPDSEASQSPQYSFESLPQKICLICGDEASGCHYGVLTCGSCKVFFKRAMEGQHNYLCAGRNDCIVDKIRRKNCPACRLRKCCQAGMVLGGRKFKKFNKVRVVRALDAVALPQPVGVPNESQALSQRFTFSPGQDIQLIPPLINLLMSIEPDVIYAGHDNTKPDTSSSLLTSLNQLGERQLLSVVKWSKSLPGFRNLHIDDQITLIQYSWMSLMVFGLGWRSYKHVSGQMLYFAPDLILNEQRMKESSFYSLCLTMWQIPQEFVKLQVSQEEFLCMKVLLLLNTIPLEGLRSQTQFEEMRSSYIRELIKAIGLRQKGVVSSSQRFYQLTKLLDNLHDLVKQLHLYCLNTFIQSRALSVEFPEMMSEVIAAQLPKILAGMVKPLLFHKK
Thyrotropin receptor (Homo sapiens), sequence (P16473 whole entry, looked up): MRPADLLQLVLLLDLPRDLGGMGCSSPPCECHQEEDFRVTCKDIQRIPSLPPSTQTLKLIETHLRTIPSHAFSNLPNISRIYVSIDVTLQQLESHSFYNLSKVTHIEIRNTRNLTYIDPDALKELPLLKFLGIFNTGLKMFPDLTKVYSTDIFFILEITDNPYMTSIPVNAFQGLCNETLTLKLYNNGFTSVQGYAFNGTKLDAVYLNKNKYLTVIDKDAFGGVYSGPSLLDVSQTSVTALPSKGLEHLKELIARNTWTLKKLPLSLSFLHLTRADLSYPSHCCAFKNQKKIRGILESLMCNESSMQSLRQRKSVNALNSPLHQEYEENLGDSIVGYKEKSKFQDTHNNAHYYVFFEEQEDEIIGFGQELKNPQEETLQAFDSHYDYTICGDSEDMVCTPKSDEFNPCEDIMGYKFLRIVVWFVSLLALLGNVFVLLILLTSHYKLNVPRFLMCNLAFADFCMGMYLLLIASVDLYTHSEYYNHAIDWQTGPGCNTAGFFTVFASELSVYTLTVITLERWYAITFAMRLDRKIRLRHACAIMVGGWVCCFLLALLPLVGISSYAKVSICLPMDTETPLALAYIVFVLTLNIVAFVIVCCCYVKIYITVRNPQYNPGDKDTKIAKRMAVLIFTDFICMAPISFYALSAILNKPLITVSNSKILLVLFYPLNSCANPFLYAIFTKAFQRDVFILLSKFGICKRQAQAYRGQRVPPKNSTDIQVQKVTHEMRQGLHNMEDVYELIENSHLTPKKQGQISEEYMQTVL
Estrogen receptor (Homo sapiens), sequence (P03372 whole entry, looked up): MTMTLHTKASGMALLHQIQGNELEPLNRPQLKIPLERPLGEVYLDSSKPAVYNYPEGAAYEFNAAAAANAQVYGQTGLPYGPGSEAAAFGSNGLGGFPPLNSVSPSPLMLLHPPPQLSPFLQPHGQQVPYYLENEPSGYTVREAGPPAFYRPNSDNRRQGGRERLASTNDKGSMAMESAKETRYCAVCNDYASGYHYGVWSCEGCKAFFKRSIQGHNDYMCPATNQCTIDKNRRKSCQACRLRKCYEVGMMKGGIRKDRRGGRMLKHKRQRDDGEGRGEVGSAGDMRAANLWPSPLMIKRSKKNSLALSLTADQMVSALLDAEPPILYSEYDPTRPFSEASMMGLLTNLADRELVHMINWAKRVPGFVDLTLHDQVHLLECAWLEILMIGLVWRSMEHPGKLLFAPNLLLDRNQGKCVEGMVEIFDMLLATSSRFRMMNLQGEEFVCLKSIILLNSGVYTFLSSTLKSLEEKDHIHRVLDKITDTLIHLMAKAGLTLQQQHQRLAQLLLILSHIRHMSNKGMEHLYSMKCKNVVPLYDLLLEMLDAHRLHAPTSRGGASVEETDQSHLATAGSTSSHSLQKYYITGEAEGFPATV

## O=C[C@H](O)[C@H](O)[C@H](O)CO
[1]
  Potency: inactive
[2]
  Potency: inactive
[3]
  Potency: inactive
[4]
  Potency: inactive
[5]
  Potency: inactive
[6]
  Potency: inactive
[7]
  Potency: inactive
[8]
  Potency: inactive
[9]
  Potency: inactive
[10]
  Potency: inactive
[11]
  Potency: inactive
[12]
  outcome: inactive
[13]
  Potency: inactive
[14]
  Potency: inactive
[15]
  outcome: inactive

## O=C1OC(OC(=O)c2cccnc2Nc2cccc(C(F)(F)F)c2)c2ccccc21 (stereo not given)
[1]
  Potency: inactive
[16]
  Potency: inactive
[2]
  Potency: inactive
[4]
  Potency: inactive
[5]
  Potency: inactive
[6]
  Potency: inactive
[9]
  Potency: inactive
[17]
  Potency: inactive
[12]
  outcome: inactive
[13]
  Potency: inactive
[14]
  Potency: inactive

## CC1(C)C(=O)N(Br)C(=O)N1Br
[1]
  Potency: inactive
[2]
  Potency: inactive
[3]
  Potency: inactive
[4]
  Potency: inactive
[5]
  Potency: inactive
[6]
  Potency: inactive
[7]
  Potency: inactive
[18]
  Potency: inactive
[9]
  Potency: inactive
[10]
  Potency: inactive
[17]
  Potency: inactive
[11]
  Potency: inactive
[13]
  Potency: inactive
[14]
  Potency: inactive
[15]
  outcome: inactive

## Cc1c(C(=O)O)cccc1[N+](=O)[O-]
[1]
  Potency: inactive
[2]
  Potency: inactive
[3]
  Potency: inactive
[5]
  Potency: 55.4 µM (active)
[6]
  Potency: inactive
[7]
  Potency: 19.6 µM (active)
[9]
  Potency: inactive
[10]
  Potency: inactive
[11]
  Potency: inactive
[12]
  outcome: inactive
[13]
  Potency: inactive
[14]
  Potency: inactive
[15]
  outcome: inactive

## O=S(=O)(O)c1cc(S(=O)(=O)O)c2ccc3c(S(=O)(=O)O)cc(S(=O)(=O)O)c4ccc1c2c43
[1]
  activity, negative = inhibition: 1.23% [at 19 µM]
[19]
  activity change, negative = inhibition: 0.118% [at 19 µM]
[2]
  activity change, negative = inhibition: 4.2% [at 19 µM]
[4]
  viability change, negative = cytotoxic: 1.66% [at 19 µM]
[5]
  viability change, negative = cytotoxic: 0.116% [at 19 µM]
[6]
  activity change: -2.01% [at 18.9 µM, hits give high values]
[7]
  activity change, negative = inhibition: 2.19% [at 19 µM]
[8]
  activation: -3.15% [at 19 µM]
[18]
  activity, negative = inhibition: -6.24% [at 19 µM]
[9]
  activity change, negative = cytotoxicity: 1.33% [at 19 µM]
[10]
  activity change, negative = cytotoxicity: 1.19% [at 19 µM]
[11]
  activity change, negative = cytotoxicity: 6.71% [at 19 µM]
[20]
  activation: -1.94% [at 19 µM]
[13]
  activity change, negative = inhibition: -2.92% [at 19 µM]
[14]
  activity change, negative = cytotoxicity: -2.62% [at 19 µM]

## C=CC(=O)OCCC#N
[1]
  Potency: inactive
[2]
  Potency: inactive
[3]
  Potency: inactive
[4]
  Potency: inactive
[5]
  Potency: inactive
[6]
  Potency: inactive
[7]
  Potency: inactive
[18]
  Potency: inactive
[9]
  Potency: inactive
[11]
  Potency: inactive
[12]
  outcome: inactive
[13]
  Potency: inactive
[14]
  Potency: inactive
[15]
  outcome: inactive

## N[C@@H](CSSC[C@H](N)C(=O)O)C(=O)O
[1]
  activity, negative = inhibition: 4.74% [at 0.349 µM]
[16]
  Potency: inactive
[2]
  activity change, negative = inhibition: -1.21% [at 0.349 µM]
[3]
  activity change, negative = cytotoxicity: 2.74% [at 0.349 µM]
[4]
  viability change, negative = cytotoxic: 13.4% [at 0.349 µM]
[6]
  activity change: -0.169% [at 0.349 µM, hits give high values]
[7]
  Potency: 0.335 µM (active)
[8]
  activation: 5.41% [at 0.348 µM]
[18]
  activity, negative = inhibition: 28.3% [at 0.349 µM]
[9]
  activity change, negative = cytotoxicity: 0.823% [at 0.35 µM]
[10]
  activity change, negative = cytotoxicity: 3.32% [at 0.349 µM]
[17]
  activation: -0.591% [at 0.349 µM]
[11]
  activity change, negative = cytotoxicity: -5.72% [at 0.349 µM]
[12]
  cAMP activity change: -6.57% [at 0.349 µM]
[13]
  activity change, negative = inhibition: 0.59% [at 0.349 µM]
[14]
  activity change, negative = cytotoxicity: 7.62% [at 0.349 µM]
[15]
  activation: -4.21% [at 0.349 µM]
